Source: PubChem (several laboratories)
HSV replic up: enhancers of HSV replication in host cells, fold increase, host cell viability; HSV replication augmentation in cells; maximum fold increase; 220,000 tested, 0.005% active; in the data active = maximum fold increase above about 1.5; inconclusive = no clear call, values can overlap the other calls; tested in PC3 cells
Arbovirus inh: antivirals against arbovirus infection, primary screen, cell-based, full library, 10K replicate subset | AID 1251, 2008 | inhibition, % at 10 µM | arbovirus infection cell-based antiviral screen | 200,000 tested, 0.37% active; in the data active = inhibition above about 30%
ROMK primary: ROMK potassium channel modulators, primary screen, cell-based, thallium flux, MLSMR library; ATP-sensitive inward rectifier potassium channel 1 (Homo sapiens), P48048; Tet-inducible ROMK, thallium flux fluorescence; actives lie on both sides; B-score at 10 µM; 130,000 tested, 2% active; AID 1918, 2009;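 active = signal ratio slope over the read window, or its plate-corrected B-score, at least 3 SD from the plate mean, either direction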;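 also: B-score of the F/F0 ratio slope over 7 to 12 s after thallium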
Target sequence (P48048 whole entry, looked up): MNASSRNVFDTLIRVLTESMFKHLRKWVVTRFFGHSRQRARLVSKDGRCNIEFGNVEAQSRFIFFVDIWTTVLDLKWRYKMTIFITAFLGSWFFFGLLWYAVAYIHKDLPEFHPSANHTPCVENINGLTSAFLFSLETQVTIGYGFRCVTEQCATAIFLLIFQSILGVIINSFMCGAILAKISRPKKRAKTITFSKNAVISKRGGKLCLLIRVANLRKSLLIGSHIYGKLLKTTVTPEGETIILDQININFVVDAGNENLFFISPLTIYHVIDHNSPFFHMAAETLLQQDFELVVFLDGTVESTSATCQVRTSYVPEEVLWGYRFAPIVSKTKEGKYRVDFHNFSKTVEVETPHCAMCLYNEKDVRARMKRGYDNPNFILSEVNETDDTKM
Measles CPE: compounds protecting cells from measles virus cytopathic effect, primary screen, measles RdRp inhibitor project, single point, MLSMR library, absorbance; Measles virus-infected cells, CPE protection; AID 841, 2007; protection (pct of control), % at 4 µM; 140,000 tested, 1.5% active; in the data active = protection mostly above about 24%, no sharp cut-off; inactive = mostly below about 26%
KCC2 mod: KCC2 cotransporter modulators, thallium flux, primary screen, cell-based, HEK293 KCC2, FluoZin-2 fluorescence, MLSMR. B-score of Tl+ flux slope (higher = more flux/activation; lower = inhibition) at 10 µM. 190,000 tested, 2.2% active. Solute carrier family 12 member 5 (Homo sapiens), Q9H2X9. KCC2 cells, thallium flux FluoZin-2 fluorescence. AID 1456, 2008;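 active = thallium flux slope and its plate-corrected score both differing from the plate sample mean at a set confidence after two filtering rounds, in either direction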;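 also: slope of fluorescence scaled to starting intensity during 10 to 20 s after thallium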
KCC2 sec1: KCC2 modulators in sodium-free buffer, confirmation, cell-based, HEK293 KCC2, thallium flux, secondary assay. shares compounds with KCC2 mod. FluoZin2 fluorescence; active compounds read high. normalised thallium flux (F/F0 slope) at 10 µM. 3,700 tested, 15% active;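 active = thallium flux slope above the same plate's solvent-only control mean plus 3 SD; inconclusive = the two replicate wells disagree; inactive = no significant difference from solvent-only control wells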
KCC2 bumet counter: thallium flux persisting under bumetanide in KCC2 cells, confirmation, counter-screen for KCC2 modulator project, cell-based, HEK293 KCC2, FluoZin2, secondary assay 3; 3,700 tested, 49% active; AID 1714, 2009; shares compounds with KCC2 mod; normalized thallium flux at 10 µM; HEK293-KCC2 + bumetanide/ouabain; active compounds read high;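 active = thallium entry rate above the same plate's blocked-transporter control wells by more than 3 SD; inconclusive = the two repeat wells disagree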;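 also: raw slope of fluorescence over initial fluorescence between 10 and 20 s after thallium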
KCC2 sec2: KCC2 modulators without ouabain present, confirmation, cell-based, HEK293 KCC2, thallium flux, FluoZin2, secondary assay 2. shares compounds with KCC2 mod. thallium flux FluoZin2 fluorescence; actives lie on both sides; F/F0 rise rate, 10–20 s post-thallium. normalized thallium flux at 10 µM. 3,700 tested, 23% active. AID 1715, 2009;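 active = thallium flux slope more than 3 SD above or below the plate's solvent-only control mean, mostly below; inconclusive = the two repeat wells disagreed; inactive = no significant shift from solvent-only controls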;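 also: raw slope with 0.1% DMSO as baseline and bumetanide as block control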
HEK293 Tl flux: thallium flux modulation in parental HEK cells, confirmation, counter-screen for KCC2 modulator project, cell-based, counterscreen 1; 3,700 tested, 46% active; thallium flux rate (normalised fluorescence) at 10 µM; shares compounds with KCC2 mod; HEK293 parental cells, thallium flux FluoZin2, ouabain; baseline-ratio fluorescence slope, 10–20 s after thallium;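 active = thallium flux rate significantly above the same plate's solvent-only control wells, beyond their mean plus 3 SD; inconclusive = the two replicate wells gave conflicting results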
KCC2 retest ouab: KCC2 inhibitors and activators, ouabain retest, confirmation, HEK-KCC2 cells; 3,700 tested, 48% active; raw Tl+ flux slope (below DMSO = inhibition, above = activation) at 10 µM; AID 1717, 2009; shares compounds with KCC2 mod; HEK293-KCC2, thallium flux FluoZin2 fluorescence; bidirectional: low = inhibitor, high = activator;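 active = thallium flux slope beyond 3 SD from same-plate DMSO control mean in most replicates, usually higher, sometimes lower; inconclusive = repeat tests gave conflicting results; inactive = no significant difference from controls in most replicates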;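 also: slope of initial-normalized fluorescence between seconds 10 and 20 after thallium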
HEK293 Tl flux2: native HEK Tl+ uptake effects, second counter-screen – HEK cells, counterscreen 2, counter-screen for KCC2 modulator project, confirmation | shares compounds with KCC2 mod | HEK293 parental, thallium flux FluoZin-2 fluorescence slope | thallium flux slope at 10 µM | 3,700 tested, 33% active;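 active = thallium flux slope above the same plate's solvent-control mean plus 3 SD in both duplicate wells; inconclusive = duplicate wells that disagreed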;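 also: run without ouabain in cells lacking the KCC2 cotransporter; slope of fluorescence scaled to its starting value between 10 and 20 s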
Active calls of the source: *; i = inactive; ? = inconclusive; / = not tested or not shown. Sampled rows, rich in hits. Any-hit rate of the full collection: about 4%.

SMILES | HSV replic up | Arbovirus inh | ROMK primary | Measles CPE | KCC2 mod | KCC2 sec1 | KCC2 bumet counter | KCC2 sec2 | HEK293 Tl flux | KCC2 retest ouab | HEK293 Tl flux2
C=CCn1c(COc2ccc(Cl)cc2)nnc1SCC(=O)c1c(N)n(C)c(=O)n(C)c1=O | i | -4 | 0.31 | / | -0.28 | / | / | / | / | / | /
CN(CCOC(=O)c1ccc2c(c1)OCCO2)Cc1ccccc1 | i | 2 | -1.1 | 22 | -1.8 | / | / | / | / | / | /
O=C(Nc1sc2c(c1C(=O)N1CCOCC1)CCCCC2)c1cccnc1 | i | 7 | -0.72 | / | -1.1 | / | / | / | / | / | /
COc1ccc(-c2noc(CCC(=O)NCCCN3CCC(Cc4ccccc4)CC3)n2)cc1 | i | -25 | / | 7 | -0.064 | / | / | / | / | / | /
NC(=S)N=Nc1c(O)n(Cc2ccccc2)c2ccccc12 | i | -7 | / | 7 | 8.8* | 0.0074 | 0.0083* | 0.034 | 0.011* | ? | ?
Cn1c2c(c(=O)n(C)c1=O)C(NC(=O)C(C)(C)C)(C(F)(F)F)C(=O)N2 (stereo unspecified) | i | -9 | -0.073 | 2 | / | / | / | / | / | / | /
CCSc1oc(-c2ccco2)nc1S(=O)(=O)c1ccccc1 | i | 1 | / | 12 | 6.5* | 0.0097 | 0.0049 | 0.034 | 0.0041 | 0.02 | 0.012
N#Cc1nc(Cc2cccc3ccccc23)oc1NCCCN1CCOCC1 | i | 7 | -3.6 | 13 | -5.6* | ? | 0.0054 | 0.03 | 0.0067 | 0.014* | 0.011*
COc1ccc(S(=O)(=O)NCCN2CCOCC2)c2ccccc12 | i | 8 | -0.32 | 26 | / | 0.0095 | 0.0064 | 0.031 | 0.007 | 0.023 | 0.0097
COc1cccc(C(=O)OCC(=O)NC(=O)NC2CCCC2)c1O | i | 0 | 0.97 | / | 11* | 0.01 | 0.017* | 0.035 | 0.02* | 0.027* | 0.014*
CCOC(=O)c1[nH]c2ccc(OC)cc2c1NC(=S)N1CCN(c2cccc(Cl)c2)CC1 | i | -11 | / | 10 | 1.5 | / | / | / | / | / | /
CCC(CC)C(=O)c1c[nH]c(C(=O)N2CCN(c3ccc(OC)cc3)CC2)c1 | i | 2 | 0.44 | / | 0.72 | / | / | / | / | / | /
Oc1ccccc1/C=N/NC(=S)NC1CC2CC1C1C=CCC21 (stereo unspecified) | i | / | / | / | 15* | 0.01 | 0.014* | 0.032 | 0.013* | 0.032* | ?
S=C(Nc1ccccc1)Nc1nc2ccccc2n1CCOc1ccc(Cl)cc1 | i | -27 | / | 6 | 3.1 | / | / | / | / | / | /
C=CCC1C=C(C)CC(CC=C)N1 (stereo unspecified) | i | 23 | 0.00065 | / | 0.6 | / | / | / | / | / | /
CC(C)N(C)C(=O)C(=O)c1cccn1-c1cccc(Cl)c1C#N | i | 24 | -0.04 | / | 0.7 | / | / | / | / | / | /
Cc1c(N=C2Nc3cccc4cccc2c34)c(=O)n(-c2ccccc2)n1C | i | -4 | / | 11 | -2.9* | ? | 0.0051 | 0.026* | 0.0084 | 0.016* | 0.0098
